PubChem BioAssay AID1159580 (chemical genetic matrix, 2015)
Screen size: about 5,500 compounds; about 2,000 (36%) were called active. Not shown: some 18% with an inconclusive outcome. No stated cut-off is given here; in the data, active means normalized growth mostly below about 0.91 (no sharp cut-off); inconclusive means no clear call, values can overlap the other calls; inactive means mostly above about 0.92. The list shows a part of the results.

Test: chemical genetic growth profiling, strain panel (AID 1159580);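 further: tested at 20 µM; growth read once vehicle control cultures reached saturation at 30 °C; 1 = growth at the plate median or of vehicle wells; lower values mean less growth of the strain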
Details: growth OD
[1] = S. cerevisiae deletion strains, locus YAL013W, strain DEP1, active compounds read low
[2] = S. cerevisiae deletion strains, locus YBR229C, strain ROT2, active compounds read low
[3] = S. cerevisiae deletion strains, locus YDL101C, strain DUN1, active compounds read low
[4] = S. cerevisiae deletion strains, locus YDL134C, strain PPH21, active compounds read low
[5] = S. cerevisiae deletion strains, locus YDR150W, strain NUM1, active compounds read low
[6] = S. cerevisiae deletion strains, locus YEL061C, strain CIN8, active compounds read low
[7] = S. cerevisiae deletion strains, locus YGR078C, strain PAC10, active compounds read low
[8] = S. cerevisiae deletion strains, locus YHR030C, strain SLT2, active compounds read low
[9] = S. cerevisiae deletion strains, locus YHR087W, strain rtc3, active compounds read low
[10] = S. cerevisiae deletion strains, locus YJR043C, strain POL32, active compounds read low
[11] = S. cerevisiae deletion strains, locus YJR075W, strain HOC1, active compounds read low
[12] = S. cerevisiae deletion strains, locus YLR039C, strain RIC1, active compounds read low
[13] = S. cerevisiae deletion strains, locus YLR058C, strain SHM2 (second series), active compounds read low
[14] = S. cerevisiae deletion strains, locus YLR085C, strain ARP6, active compounds read low
[15] = S. cerevisiae deletion strains, locus YLR262C, strain YPT6, active compounds read low
[16] = S. cerevisiae deletion strains, locus YML094W, strain GIM5, active compounds read low
[17] = S. cerevisiae deletion strains, locus YMR219W, strain ESC1, active compounds read low
[18] = S. cerevisiae deletion strains, locus YMR263W, strain SAP30, active compounds read low
[19] = S. cerevisiae deletion strains, locus YNL153C, strain GIM3, active compounds read low
[20] = S. cerevisiae deletion strains, locus YNL298W, strain CLA4 (second series), active compounds read low
[21] = S. cerevisiae deletion strains, locus YNL322C, strain KRE1, active compounds read low
[22] = S. cerevisiae deletion strains, locus YNR030W, strain Alg12, active compounds read low
[23] = S. cerevisiae deletion strains, locus YOL006C, strain TOP1, active compounds read low
[24] = S. cerevisiae deletion strains, locus YPL055C, strain LGE1, active compounds read low
[25] = S. cerevisiae deletion strains, locus YPL241C, strain CIN2, active compounds read low
[26] = S. cerevisiae deletion strains, locus YPR135W, strain CTF4, active compounds read low
[27] = S. cerevisiae deletion strains, locus YCL061C, strain MRC1, active compounds read low
[28] = S. cerevisiae deletion strains, locus YJL187C, strain SWE1, active compounds read low

Measured: normalized growth

COC(=O)/C(=C/N(C)C)Sc1cc(C)c(Cl)cc1Cl
active: [8] 0.296 | S. cerevisiae deletion strains, locus YKL190W, strain CNB1, active compounds read low 0.91 | [12] 0.622 | [15] 0.587 | [21] 0.933
inactive: [1] 0.945 | [2] 0.968 | [3] 1.01 | [4] 0.983 | [5] 0.958 | [6] 0.951 | [7] 0.979 | [9] 0.939 | [10] 0.983 | [11] 0.935 | [13] 0.939 | [14] 0.91 | [16] 0.914 | [17] 0.959 | [18] 0.946 | [19] 0.992 | [20] 0.925 | [22] 0.942 | [23] 0.978 | [24] 0.922 | [25] 0.947 | [26] 0.747

CC(C)(C)c1cc(-c2csc(-c3ccc(Cl)cc3)n2)cc(C(C)(C)C)c1O
active: [14] 1.22 [resistant]
inactive: [1] 1 | [2] 1.02 | [27] 1.01 | [3] 1.02 | [4] 1.02 | [5] 0.943 | [6] 1.03 | [7] 1.01 | [8] 1.09 | [9] 1.01 | [28] 1.02 | [10] 1.01 | [11] 1.03 | [12] 1.09 | [13] 1.02 | [15] 1.05 | [16] 1.03 | [17] 1.01 | [18] 0.96 | [19] 1 | [20] 1.04 | [21] 1.01 | [22] 1.03 | [23] 1.18 | [24] 0.911 | [25] 1.01 | [26] 1.07 | S. cerevisiae strains, strain wild type, active compounds read low 1.02

CC(C)(C)c1ccc(-c2nc(-c3cc(C(C)(C)C)c(O)c(C(C)(C)C)c3)cs2)cc1
inactive: [1] 1.01 | [2] 1 | [27] 1.03 | [3] 1.02 | [4] 1.02 | [5] 0.912 | [6] 1.03 | [7] 1.02 | [8] 1.09 | [9] 1.01 | [28] 1.01 | [10] 1.01 | [11] 1.03 | [12] 1.08 | [13] 1.01 | [14] 1.21 | [15] 1.04 | [16] 1.03 | [17] 1.01 | [18] 0.947 | [19] 0.988 | [20] 1.05 | [21] 1.01 | [22] 1.03 | [24] 1.17 | [25] 1.13 | [26] 1.07

Cc1ccc2nc(-c3ccc(Cl)cc3)cn2c1
inactive: S. cerevisiae deletion strains, locus YAR019C, strain CDC15, active compounds read low 0.961 | S. cerevisiae deletion strains, locus YBL105C, strain PKC1, active compounds read low 0.97 | S. cerevisiae deletion strains, locus YBR135W, strain CKS1, active compounds read low 0.968 | S. cerevisiae deletion strains, locus YBR136W, strain MEC1, active compounds read low 0.968 | S. cerevisiae deletion strains, locus YBR160W, strain CDC28, active compounds read low 0.954 | S. cerevisiae deletion strains, locus YDL017W, strain CDC7, active compounds read low 0.964 | S. cerevisiae deletion strains, locus YDL028C, strain MPS1, active compounds read low 0.974 | [3] 0.969 | S. cerevisiae deletion strains, locus YDL108W, strain KIN28, active compounds read low 0.971 | S. cerevisiae deletion strains, locus YDL132W, strain cdc53, active compounds read low 0.962 | S. cerevisiae deletion strains, locus YDL214C, strain PRR2, active compounds read low 0.95 | S. cerevisiae deletion strains, locus YDR052C, strain DBF4, active compounds read low 0.972 | S. cerevisiae deletion strains, locus YDR054C, strain cdc34, active compounds read low 0.949 | S. cerevisiae deletion strains, locus YDR226W, strain ADK1, active compounds read low 0.959 | S. cerevisiae deletion strains, locus YDR477W, strain SNF1, active compounds read low 0.933 | S. cerevisiae deletion strains, locus YER123W, strain YCK3, active compounds read low 0.89 | S. cerevisiae deletion strains, locus YER133W, strain GLC7, active compounds read low 0.923 | S. cerevisiae deletion strains, locus YFL009W, strain cdc4, active compounds read low 0.967 | S. cerevisiae deletion strains, locus YFL029C, strain CAK1, active compounds read low 0.956 | S. cerevisiae deletion strains, locus YFR003C, strain YPI1, active compounds read low 0.97 | S. cerevisiae deletion strains, locus YFR019W, strain FAB1, active compounds read low 0.944 | S. cerevisiae deletion strains, locus YFR028C, strain CDC14, active compounds read low 0.958 | S. cerevisiae deletion strains, locus YGR040W, strain KSS1, active compounds read low 0.911 | S. cerevisiae deletion strains, locus YGR052W, strain FMP48, active compounds read low 0.974 | S. cerevisiae deletion strains, locus YGR092W, strain DBF2, active compounds read low 0.903 | [8] 0.889 | S. cerevisiae deletion strains, locus YHR079C, strain IRE1, active compounds read low 0.936 | S. cerevisiae deletion strains, locus YHR082C, strain KSP1, active compounds read low 1 | S. cerevisiae deletion strains, locus YHR205W, strain SCH9, active compounds read low 0.966 | S. cerevisiae deletion strains, locus YIL147C, strain SLN1, active compounds read low 0.975 | S. cerevisiae deletion strains, locus YJL095W, strain BCK1, active compounds read low 0.948 | S. cerevisiae deletion strains, locus YJL128C, strain PBS2, active compounds read low 0.966 | S. cerevisiae deletion strains, locus YJL157C, strain FAR1, active compounds read low 0.92 | S. cerevisiae deletion strains, locus YJR016C, strain ILV3, active compounds read low 0.97 | S. cerevisiae deletion strains, locus YJR066W, strain TOR1 (second series), active compounds read low 0.937 | S. cerevisiae deletion strains, locus YJR066W, strain TOR1, active compounds read low 0.953 | S. cerevisiae deletion strains, locus YKL048C, strain ELM1, active compounds read low 0.956 | S. cerevisiae deletion strains, locus YKL067W, strain YNK1, active compounds read low 0.936 | S. cerevisiae deletion strains, locus YKL101W, strain HSL1, active compounds read low 0.953 | S. cerevisiae deletion strains, locus YKL193C, strain SDS22, active compounds read low 0.961 | S. cerevisiae deletion strains, locus YKL203C, strain TOR2, active compounds read low 0.97 | S. cerevisiae deletion strains, locus YLR113W, strain HOG1, active compounds read low 0.906 | S. cerevisiae deletion strains, locus YLR133W, strain CKI1, active compounds read low 0.953 | S. cerevisiae deletion strains, locus YLR403W, strain SFP1, active compounds read low 0.93 | S. cerevisiae deletion strains, locus YML070W, strain DAK1, active compounds read low 0.91 | S. cerevisiae deletion strains, locus YMR001C, strain CDC5, active compounds read low 0.965 | S. cerevisiae deletion strains, locus YMR205C, strain PFK2 (second series), active compounds read low 0.952 | S. cerevisiae deletion strains, locus YMR277W, strain FCP1, active compounds read low 0.961 | S. cerevisiae deletion strains, locus YNL006W, strain LST8, active compounds read low 0.962 | S. cerevisiae deletion strains, locus YNL020C, strain ARK1, active compounds read low 0.946 | S. cerevisiae deletion strains, locus YNL161W, strain CBK1, active compounds read low 0.961 | S. cerevisiae deletion strains, locus YNL183C, strain NPR1, active compounds read low 0.928 | S. cerevisiae deletion strains, locus YNL207W, strain RIO2, active compounds read low 0.97 | S. cerevisiae deletion strains, locus YNL222W, strain SSU72, active compounds read low 0.958 | S. cerevisiae deletion strains, locus YNL307C, strain MCK1 (second series), active compounds read low 0.907 | S. cerevisiae deletion strains, locus YOL078W, strain AVO1, active compounds read low 0.97 | S. cerevisiae deletion strains, locus YOL136C, strain PFK27, active compounds read low 0.921 | S. cerevisiae deletion strains, locus YOR061W, strain CKA2, active compounds read low 0.948 | S. cerevisiae deletion strains, locus YOR119C, strain RIO1, active compounds read low 0.982 | S. cerevisiae deletion strains, locus YOR231W, strain MKK1, active compounds read low 0.884 | S. cerevisiae deletion strains, locus YOR329C, strain SCD5, active compounds read low 0.969 | S. cerevisiae deletion strains, locus YPL031C, strain PHO85, active compounds read low 0.949 | S. cerevisiae deletion strains, locus YPL153C, strain RAD53, active compounds read low 0.899 | S. cerevisiae deletion strains, locus YPL204W, strain HRR25, active compounds read low 0.9 | S. cerevisiae deletion strains, locus YPL209C, strain IPL1, active compounds read low 0.959 | S. cerevisiae deletion strains, locus YPL256C, strain CLN2, active compounds read low 0.909 | S. cerevisiae deletion strains, locus YPR025C, strain CCL1, active compounds read low 0.969 | S. cerevisiae deletion strains, locus YPR106W, strain ISR1, active compounds read low 0.964 | S. cerevisiae deletion strains, locus YPR111W, strain DBF20, active compounds read low 0.96 | S. cerevisiae deletion strains, strain NNK1, active compounds read low 0.986 | S. cerevisiae deletion strains, strain TSCII, active compounds read low 0.959
